# The entries come from a sample that favours the strongest signals as a whole.
# B1: GS7807Q-bfa-507-19-507 (Bacteroides fragilis) (protein)
# chain: ASCNKFDDLNTNPDAATKVTAPMLATKLILNITQQGSAKNFVYHSMLSKQIAWSENASDEQYNLFGRTDFDGYTILTNCQKMVDAANEGDKDSYAALAKFMKAYKLFYKSLEVGDIPYSDALKGEEGVQKPKYDTQKEVMRQVLEDLEEAYTLFSSGSDFDGDPIFGGDTENWKKTVVAFELKVLTHLCKKDTDADLKVKERFARLVSSGSLMTSNADNFQLVYSNKAGQLYPFYYTQNKHSDYLMMSSVIIDNLKKFNDYRMFYYASPAKAQTDKGIKDSEWDAYLSIDPSDSYSNISVLYGKGEFCLANLRYTRVPEGEPLMRLSYAEQNFILAEGAVRGWISEDASTYYKKGIEASMNFIADNTPDKEEYTHGRTITQEYIQEYLAQPVIQLSGDKEKDLEMILLQRYLASFLQHPYDAYYDYRRTGYPVLPINPSTNLNTEKNKIPTRWMYPEAEFSYNPDNANEAVQRQYNGSDDVNKLMWILQ
# Experiments:
# Assay in all cases: glycan array binding signal (z-score within array); higher = stronger binding
# Conditions in all cases: glycan notation: IUPAC condensed, linker removed
# [1] = target: Gal(b1-4)GlcNAc(b1-3)Gal(b1-4)GlcNAc(b1-3)Gal(b1-4)GlcNAc(b1-3)Gal(b1-4)GlcNAc(b1-3)Gal(b1-4)GlcNAc(b1-2)Man(a1-3)[Gal(b1-4)GlcNAc(b1-3)Gal(b1-4)GlcNAc(b1-3)Gal(b1-4)GlcNAc(b1-3)Gal(b1-4)GlcNAc(b1-3)Gal(b1-4)GlcNAc(b1-2)Man(a1-6)]Man(b1-4)GlcNAc(b1-4)GlcNAc
# Method in brief: (§1)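 Negative Z-scores can be read as non-binding. The Z-score is calculated within each array and then averaged across arrays of one protein sequence at different concentrations or buffers and across linkers. Arrays, 3228 in all, were curated from the Consortium for Functional Glycomics database and kept only where the protein sequence was available.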
# [2] = target: Gal(b1-4)GlcNAc(b1-3)Gal(b1-4)GlcNAc(b1-3)GalNAc
# Method in brief: as §1
# [3] = target: Gal(b1-4)GlcNAc(b1-3)Gal(b1-4)GlcNAc(b1-3)[Gal(b1-4)GlcNAc(b1-3)Gal(b1-4)GlcNAc(b1-6)]GalNAc
# Method in brief: as §1
# [4] = target: Gal(b1-4)GlcNAc(b1-3)Gal(b1-4)[Fuc(a1-3)]GlcNAc(b1-3)Gal(b1-4)[Fuc(a1-3)]GlcNAc
# Method in brief: as §1
# GalNAc(a1-3)GalNAc = target: GalNAc(a1-3)GalNAc
# Method in brief: as §1
# GalNAc(b1-3)GlcNAc = target: GalNAc(b1-3)GlcNAc
# Method in brief: as §1
# GalNAc(b1-4)GlcNAc = target: GalNAc(b1-4)GlcNAc
# Method in brief: as §1
# GalNAc3S(b1-4)GlcNAc3S = target: GalNAc3S(b1-4)GlcNAc3S
# Method in brief: as §1
# [5] = target: GalNAc3S(b1-4)[Fuc(a1-3)]GlcNAc
# Method in brief: as §1
# [6] = target: GlcA3S(b1-3)Gal(b1-4)GlcNAc(b1-3)Gal(b1-4)Glc
# Method in brief: as §1
# [7] = target: GlcNAc(a1-4)Gal(b1-4)GlcNAc
# Method in brief: as §1
# [8] = target: GlcNAc(a1-4)Gal(b1-4)GlcNAc(b1-3)Gal(b1-4)[Fuc(a1-3)]GlcNAc(b1-3)Gal(b1-4)[Fuc(a1-3)]GlcNAc
# Method in brief: as §1
# [9] = target: GlcNAc(b1-3)Gal(b1-4)GlcNAc(b1-2)Man(a1-3)[GlcNAc(b1-3)Gal(b1-4)GlcNAc(b1-2)Man(a1-6)]Man(b1-4)GlcNAc(b1-4)[Fuc(a1-6)]GlcNAc
# Method in brief: as §1
# [10] = target: GlcNAc(b1-3)Gal(b1-4)GlcNAc(b1-2)[GlcNAc(b1-3)Gal(b1-4)GlcNAc(b1-6)]Man(a1-6)[GlcNAc(b1-3)Gal(b1-4)GlcNAc(b1-2)Man(a1-3)]Man(b1-4)GlcNAc(b1-4)GlcNAc
# Method in brief: as §1
# [11] = target: GlcNAc(b1-3)Gal(b1-4)GlcNAc(b1-3)Gal(b1-4)GlcNAc(b1-2)[GlcNAc(b1-3)Gal(b1-4)GlcNAc(b1-3)Gal(b1-4)GlcNAc(b1-6)]Man(a1-6)[GlcNAc(b1-3)Gal(b1-4)GlcNAc(b1-3)Gal(b1-4)GlcNAc(b1-2)Man(a1-3)]Man(b1-4)GlcNAc(b1-4)[Fuc(a1-6)]GlcNAc
# Method in brief: as §1
# [12] = target: GlcNAc(b1-3)Gal(b1-4)GlcNAc(b1-3)Gal(b1-4)GlcNAc(b1-3)Gal(b1-4)GlcNAc(b1-3)Gal(b1-4)GlcNAc(b1-2)Man(a1-3)[GlcNAc(b1-3)Gal(b1-4)GlcNAc(b1-3)Gal(b1-4)GlcNAc(b1-3)Gal(b1-4)GlcNAc(b1-3)Gal(b1-4)GlcNAc(b1-2)Man(a1-6)]Man(b1-4)GlcNAc(b1-4)[Fuc(a1-6)]GlcNAc
# Method in brief: as §1
# [13] = target: Man(a1-2)Man(a1-3)[Man(a1-6)]Man(a1-6)[Man(a1-2)Man(a1-3)]Man(b1-4)GlcNAc(b1-4)GlcNAc
# Method in brief: as §1
# [14] = target: Man(a1-2)Man(a1-6)[Man(a1-3)]Man(a1-6)[Man(a1-2)Man(a1-2)Man(a1-3)]Man
# Method in brief: as §1
# Man(a1-6)Man = target: Man(a1-6)Man
# Method in brief: as §1
# [15] = target: Neu5Ac(a2-3)Gal(b1-3)GalNAc(b1-4)[Neu5Ac(a2-3)]Gal(b1-4)Glc
# Method in brief: as §1
# [16] = target: Neu5Ac(a2-3)Gal(b1-3)[Fuc(a1-4)]GlcNAc(b1-3)Gal(b1-4)[Fuc(a1-3)]GlcNAc
# Method in brief: as §1
# [17] = target: Neu5Ac(a2-3)Gal(b1-4)GlcNAc
# Method in brief: as §1
# [18] = target: Neu5Ac(a2-3)Gal(b1-4)GlcNAc(b1-2)Man(a1-3)[GlcNAc(b1-4)][Neu5Ac(a2-3)Gal(b1-4)GlcNAc(b1-2)Man(a1-6)]Man(b1-4)GlcNAc(b1-4)GlcNAc
# Method in brief: as §1
# [19] = target: Neu5Ac(a2-3)Gal(b1-4)GlcNAc(b1-2)Man(a1-3)[Neu5Ac(a2-3)Gal(b1-4)GlcNAc(b1-2)Man(a1-6)]Man(b1-4)GlcNAc(b1-4)GlcNAc
# Method in brief: as §1
# [20] = target: Neu5Ac(a2-3)Gal(b1-4)GlcNAc(b1-2)[Neu5Ac(a2-3)Gal(b1-4)GlcNAc(b1-6)]Man(a1-6)[Neu5Ac(a2-3)Gal(b1-4)GlcNAc(b1-2)Man(a1-3)]Man(b1-4)GlcNAc(b1-4)GlcNAc
# Method in brief: as §1
# [21] = target: Neu5Ac(a2-3)Gal(b1-4)GlcNAc(b1-3)GalNAc
# Method in brief: as §1
# [22] = target: Neu5Ac(a2-3)Gal(b1-4)[Fuc(a1-3)]GlcNAc(b1-3)Gal(b1-4)GlcNAc
# Method in brief: as §1
# [23] = target: Neu5Ac(a2-6)Gal(b1-4)GlcNAc(b1-2)Man(a1-3)Man(b1-4)GlcNAc(b1-4)GlcNAc
# Method in brief: as §1
# [24] = target: Neu5Ac(a2-6)Gal(b1-4)GlcNAc(b1-2)[Neu5Ac(a2-6)Gal(b1-4)GlcNAc(b1-4)]Man(a1-3)[GlcNAc(b1-4)][Neu5Ac(a2-6)Gal(b1-4)GlcNAc(b1-4)Man(a1-6)]Man(b1-4)GlcNAc(b1-4)GlcNAc
# Method in brief: as §1
# [25] = target: Neu5Ac(a2-6)Gal(b1-4)GlcNAc(b1-2)[Neu5Ac(a2-6)Gal(b1-4)GlcNAc(b1-6)]Man(a1-6)[Neu5Ac(a2-6)Gal(b1-4)GlcNAc(b1-2)Man(a1-3)][GlcNAc(b1-4)]Man(b1-4)GlcNAc(b1-4)GlcNAc
# Method in brief: as §1
# [26] = target: Neu5Ac(a2-6)Gal(b1-4)GlcNAc(b1-3)Gal(b1-4)GlcNAc(b1-3)Gal(b1-4)GlcNAc(b1-2)Man(a1-3)[Neu5Ac(a2-6)Gal(b1-4)GlcNAc(b1-3)Gal(b1-4)GlcNAc(b1-3)Gal(b1-4)GlcNAc(b1-2)Man(a1-6)]GalNAc
# Method in brief: as §1
# [27] = target: Neu5Ac(a2-6)Gal(b1-4)GlcNAc(b1-3)GalNAc
# Method in brief: as §1
# [28] = target: Neu5Ac(a2-8)Neu5Ac(a2-8)Neu5Ac(a2-3)Gal(b1-4)Glc
# Method in brief: as §1
binder,measurement,setting,value
B1,glycan array binding signal (z-score),[1],-0.15
same,glycan array binding signal (z-score),[2],-0.268
same,glycan array binding signal (z-score),[3],-0.074
same,glycan array binding signal (z-score),[4],-0.174
same,glycan array binding signal (z-score),GalNAc(a1-3)GalNAc,-0.06
same,glycan array binding signal (z-score),GalNAc(b1-3)GlcNAc,-0.454
same,glycan array binding signal (z-score),GalNAc(b1-4)GlcNAc,3.09
same,glycan array binding signal (z-score),GalNAc3S(b1-4)GlcNAc3S,-0.279
same,glycan array binding signal (z-score),[5],-0.654
same,glycan array binding signal (z-score),[6],0.23
same,glycan array binding signal (z-score),[7],-0.604
same,glycan array binding signal (z-score),[8],3.02
same,glycan array binding signal (z-score),[9],2.43
same,glycan array binding signal (z-score),[10],1.65
same,glycan array binding signal (z-score),[11],2.73
same,glycan array binding signal (z-score),[12],-0.41
same,glycan array binding signal (z-score),[13],-0.639
same,glycan array binding signal (z-score),[14],0.113
same,glycan array binding signal (z-score),Man(a1-6)Man,0.531
same,glycan array binding signal (z-score),[15],-0.316
same,glycan array binding signal (z-score),[16],-0.38
same,glycan array binding signal (z-score),[17],-0.496
same,glycan array binding signal (z-score),[18],-0.905
same,glycan array binding signal (z-score),[19],-0.347
same,glycan array binding signal (z-score),[20],1.35
same,glycan array binding signal (z-score),[21],-0.737
same,glycan array binding signal (z-score),[22],-0.425
same,glycan array binding signal (z-score),[23],-0.09
same,glycan array binding signal (z-score),[24],0.481
same,glycan array binding signal (z-score),[25],0.863
same,glycan array binding signal (z-score),[26],3.17
same,glycan array binding signal (z-score),[27],0.841
same,glycan array binding signal (z-score),[28],-0.141
